The test system of assay [1] is Staphylococcus aureus. The following applies: Concentration 20 uM; ASSAY_TEST Inhibition of Bacterial Growth; detection method Absorption (OD600); MEDIA CAMHB; plate type 384well; NBS; CORNING #3640; time 18 hr.
Assay [2] relates to Escherichia coli. The following applies: Concentration 20 uM; ASSAY_TEST Inhibition of Bacterial Growth; detection method Absorption (OD600); MEDIA CAMHB; plate type 384well; NBS; CORNING #3640; time 18 hr.

One may read the Inhibition as the relative decrease from the control value, in per cent.

The structures appear in SMILES notation. Entries with a potency or affinity are not part of this list.

On to `CCC(=O)O[C@]1(C(=O)SCF)[C@H](C)C[C@H]2[C@@H]3C[C@H](F)C4=CC(=O)C=C[C@]4(C)[C@@]3(F)[C@@H](O)C[C@@]21C` [FLUTICASONE PROPIONATE], for which the Inhibition is listed as -21.58% in assay [1] and 6.95% in assay [2].

For `Cl.Cn1c(NCCN(CCO)CCCc2ccc([N+](=O)[O-])cc2)cc(=O)n(C)c1=O`, the Inhibition is listed as -11.53% in assay [1] and 3.31% in assay [2].

As for `O=C1CCC(N2C(=O)c3ccccc3C2=O)C(=O)N1` (centres undefined) [THALIDOMIDE], the Inhibition in assay [1] is 9.61%; in assay [2], -2.18%.

In the case of `CO[C@H]1O[C@@H]2O[C@@]3(C)CC[C@H]4[C@H](C)CC[C@@H]([C@H]1C)[C@@]24OO3`, the results for the Inhibition in assay [1] and in assay [2] were 8.78% and 13.66%, respectively.

Turning to `CC(c1cc2ccccc2s1)N(O)C(N)=O` (centres undefined) [ZILEUTON], the Inhibition in assay [1] was -21.42%; in assay [2], 6.17%.

In the case of `CCCCC[C@H](O)/C=C/[C@H]1[C@H](O)CC(=O)[C@@H]1CCCCCCC(=O)O` [ALPROSTADIL], the Inhibition is 3.1% in assay [1] and 6.55% in assay [2].

In the case of `CC12CCC(=O)C=C1CCC1C2CCC2(C)C1CCC2(O)C(=O)CO` (centres undefined), the Inhibition is recorded as 8.54% in assay [1] and -7.68% in assay [2].

Take `CC[C@H]1OC(=O)[C@H](C)C(=O)[C@H](C)[C@@H](O[C@@H]2O[C@H](C)C[C@H](N(C)C)[C@H]2O)[C@](C)(OC)C[C@@H](C)C(=O)[C@H](C)[C@@H]2N(CCCCn3cnc(-c4cccnc4)c3)C(=O)O[C@@]21C`: the results for the Inhibition in assay [1] and in assay [2] were 4.38% and 4.81%, respectively.

For the compound `O=C(O)c1cc(/N=N/c2ccc(S(=O)(=O)Nc3ccccn3)cc2)ccc1O` [SULFASALAZINE], the Inhibition in assay [1] was -13.67%; in assay [2], 7.84%.

With `CC(=O)O.NCc1ccc(S(N)(=O)=O)cc1` [MAFENIDE ACETATE], the figures for the Inhibition in assay [1] and in assay [2] were 12.98% and 1.36%, respectively.

In the case of `COC(=O)[C@H](c1ccccc1Cl)N1CCc2sccc2C1` [CLOPIDOGREL], the Inhibition in assay [1] is on record as 12.7%; in assay [2], -0.51%.

Take `O.OC[C@H]1O[C@@H](n2cnc3c(NC4CCCC4)nc(Cl)nc32)[C@@H](O)C1O` (some centres undefined): the Inhibition in assay [1] is 16.71%; in assay [2], -5.97%.

For `CCCc1nc2c(C)cc(-c3nc4ccccc4n3C)cc2n1Cc1ccc(-c2ccccc2C(=O)O)cc1`, the Inhibition is given as 33.03% in assay [1] and 4.91% in assay [2].

For the compound `CN(CCOc1ccc(NS(C)(=O)=O)cc1)CCc1ccc(NS(C)(=O)=O)cc1` [DOFETILIDE], the Inhibition came to 11.97% in assay [1] and 6.72% in assay [2].

For the compound `CCCCC(=O)OC1(C(=O)CO)CCC2C3CCC4=CC(=O)CCC4(C)C3C(O)CC21C` (centres undefined), the Inhibition is given as 4.02% in assay [1] and 3.22% in assay [2].

As to `CCC(CO)NCCNC(CC)CO` (centres undefined), the Inhibition in assay [1] worked out at 8.81%; in assay [2], 2.87%.

As for `COc1ccccc1OCC(O)CN1CCN(CC(=O)Nc2c(C)cccc2C)CC1.Cl.Cl` (centres undefined) [RANOLAZINE HYDROCHLORIDE], the figures for the Inhibition in assay [1] and in assay [2] were 15.16% and -4.15%, respectively.

Consider `C[C@]12CC[C@@H]3c4ccc(OS(=O)(=O)[O-])cc4CC[C@H]3[C@@H]1CCC2=O.[Na+]` [ESTRONE SODIUM SULFATE], for which the Inhibition came to 8.52% in assay [1] and 6.3% in assay [2].

Regarding `Cl.Nc1nc2ccc(OC(F)(F)F)cc2s1`, the Inhibition turned out to be 13.98% in assay [1] and 2.43% in assay [2].

On to `CC1=C(/C=C/C(C)=C/C=C/C(C)=C\C(=O)O)C(C)(C)CCC1` [ISOTRETINOIN], for which the Inhibition was 5.02% in assay [1] and -1.2% in assay [2].

On to `Cl.NC12CC3CC(CC(C3)C1)C2` [AMANTADINE HYDROCHLORIDE], for which the Inhibition is 17.85% in assay [1] and -0.07% in assay [2].

`CC(=O)NCCCCCCNC(C)=O` [HEXAMETHYLENEBISACETAMIDE]: the Inhibition in assay [1] is given as -6.23%; in assay [2], 3.8%.

On to `NC(=O)c1cnccn1` [PYRAZINAMIDE], for which the results for the Inhibition in assay [1] and in assay [2] were 14.57% and 2%, respectively.

For `O=S(=O)([O-])CCS.[Na+]` [MESNA], the Inhibition in assay [1] is listed as 2.58%; in assay [2], -2.71%.

As for `COc1ccc(-c2oc3c(CC=C(C)C)c(O[C@@H]4O[C@H](CO)[C@@H](O)[C@H](O)[C@H]4O)cc(O)c3c(=O)c2O[C@@H]2O[C@@H](C)[C@H](O)[C@@H](O)[C@H]2O)cc1` [ICARIIN], the Inhibition is recorded as 11.47% in assay [1] and -5.7% in assay [2].

For `CC(C)c1nc(CN(C)C(=O)N[C@H](C(=O)N[C@@H](Cc2ccccc2)C[C@H](O)[C@H](Cc2ccccc2)NC(=O)OCc2cncs2)C(C)C)cs1` [RITONAVIR], the Inhibition in assay [1] was 13.2%; in assay [2] it was -0.63%.

For the compound `CCN(CC)CCOC(=O)C1(C2CCCCC2)CCCCC1.Cl` [DICYCLOMINE HYDROCHLORIDE], the Inhibition in assay [1] was determined as 8.61%; in assay [2], 0.37%.

For the origin of these results see ChEMBL document CHEMBL4513141, “CO-ADD screening of NIH (USA) - Clinical Collection” (2021).
